Screening data as filed in PubChem.
Cruzain inh Det – qHTS Assay for Promiscuous and Specific Inhibitors of Cruzain (with detergent); Cruzipain (Trypanosoma cruzi), P25779; purified cruzain, Z-FR-AMC fluorescence, 0.01% Triton; Potency, µM, inactives show max response, negative = inhibition, hits mostly inhibitors; 200,000 compounds, 0.43% hits;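 note: plate controls were neutral wells for no effect and buffer without enzyme for full effect; nearly all actives have a fitted effect of over 40% in size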
Target sequence (P25779 123-467 limits assumed): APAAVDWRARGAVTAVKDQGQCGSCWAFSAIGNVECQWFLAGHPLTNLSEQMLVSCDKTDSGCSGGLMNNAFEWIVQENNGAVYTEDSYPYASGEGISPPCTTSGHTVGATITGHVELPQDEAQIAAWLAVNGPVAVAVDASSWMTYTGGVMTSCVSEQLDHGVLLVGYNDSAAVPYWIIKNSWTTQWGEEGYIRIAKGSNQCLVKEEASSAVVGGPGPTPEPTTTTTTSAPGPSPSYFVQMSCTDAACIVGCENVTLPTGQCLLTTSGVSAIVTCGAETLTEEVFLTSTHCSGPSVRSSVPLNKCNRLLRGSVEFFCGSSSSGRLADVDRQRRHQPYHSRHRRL
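Purified cruzain (1.5 nM final) was preincubated with compounds for 15 min at room temperature in 100 mM sodium acetate pH 5.5, 5 mM DTT, 0.01% Triton X-100. Reaction started with 2 uM Z-FR-AMC; AMC fluorescence change over 60 s gave activity.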
Cruzain noTriton – qHTS Assay for Promiscuous and Specific Inhibitors of Cruzain (without detergent). 200,000 compounds, 2.3% hits. Cruzipain (Trypanosoma cruzi), P25779. Potency, µM, for the others: max response, negative = inhibition, most hits filed as inhibitors. purified cruzain, Z-FR-AMC fluorescence, no detergent;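 note: plate controls were enzyme without inhibitor for no effect and buffer without enzyme for full effect; nearly all actives have a fitted effect of over 40% in size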
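Detergent-free condition (0.00005% Triton X-100) in acetate buffer pH 5.5 with DTT. 1.5 nM enzyme and compound were pre-mixed 15 min, then 2 uM Z-FR-AMC substrate added; reaction progress from fluorescence change between first and third reads (60 s).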
The depositor's hits bear a star; ? = inconclusive; ! = not confirmed by another sample. Sampled rows, rich in hits. Any-hit rate of the full collection: about 2.6%. Calls come from the whole dose curve; as a rule, active = well fitted curve in the direction sought with a large enough effect; inconclusive = small, poorly fitted or top-dose-only effect, or another doubt; inactive = no such curve, though single readings can be large; an effect the other way counts as inactive or inconclusive. Potency is the fitted concentration of half-maximal effect.

SMILES	Cruzain inh Det	Cruzain noTriton
CCNc1sc(C(=O)c2cccs2)c(N)c1C#N	1.1%	-10.1%
CCN(CC)c1ccc2cc(-c3nc(-c4ccc(OC)cc4)cs3)c(=O)oc2c1	-5.7%	10µM*
N/C(=N\N=C\c1ccnc2ccccc12)SC1CC(=O)N(c2ccc(Br)cc2)C1=O (stereo unspecified)	-20.1%	10µM*
COc1ccc(Br)cc1-c1noc(-c2ccccc2F)n1	-4.4%	-11.1%
CCOC(=O)c1c(C)oc2nc(C)nc(NCc3cccc(OC)c3)c12	-6.6%	?
Cc1c(CNC2CCCCC2)c(C(=O)O)c(C)n1Cc1ccccc1F	-0.8%	4.6%
O=C(/C(=C(\[O-])c1ccccc1)[n+]1ccc2ccccc2c1)c1ccccc1	-1.7%	?
COc1ccc(NC(=O)C(=O)NCCC2=CCCCC2)c(OC)c1	1.8%	3.4%
C=CC1=C(C(=O)O)N2C(=O)C(NC(=O)/C(=N\O)c3csc(N)n3)C2SC1 (stereo unspecified)	-10.3%	-1.6%
CC(C)c1ccc(NC(=O)C2CCCN(S(=O)(=O)c3cccc4cccnc34)C2)cc1 (stereo unspecified)	-8.5%	18.4%
COc1ccccc1Nc1sc(C(=O)c2ccc(C)cc2C)c(N)c1S(=O)(=O)c1ccccc1	-1.3%	7.94µM*
c1ccc2c(NC3CC3)nc(-c3ccoc3)nc2c1	1.3%	-14.6%
COc1cc(/C=N/Nc2ccc3ccccc3c2)ccc1OC(=O)c1ccco1	0.3%	25.1µM*
CCOc1ccc2nc(N/C(N)=N/C(=S)Nc3cccc(C)c3)nc(C)c2c1	-3.5%	31.6µM*
CCCCCC(=O)Nc1nc(C)c(-c2csc(Nc3ccccc3OCC)n2)s1	1.4%	7.94µM*
COc1ccc([N+](=O)[O-])cc1NC(=O)Nc1ccccc1	-8.4%	-0.1%
C=CCn1c(=O)c2ccccc2n2c(SCC(=O)NCCc3ccccc3)nnc12	-0.2%	-8.7%
COc1ccc(N2C(=O)CS(=O)(=O)C23C(=O)N(Cc2ccc(F)cc2)c2ccc(C)cc23)cc1 (stereo unspecified)	-2.8%	3.16µM*
Cc1ccccc1Nc1c(-c2c(F)cccc2Cl)nc2ccc(Br)cn12	-1.7%	0.6%
Cc1ccc(CCNC(=O)c2cccc(Nc3nc4ccccc4nc3-n3nc(C)cc3C)c2)cc1	-0.6%	-16.5%
CC(=O)Nc1ccc(/C=N/NC(N)=S)cc1	-17.1%	11.2µM*
O=C(Nc1ccc(F)cc1F)c1cc(S(=O)(=O)N2CCCCC2)c[nH]1	-2.9%	-8.4%
COc1cc2c(cc1NC(=O)COc1ccc(Br)c(C)c1)oc1ccccc12	-0.8%	-13.1%
COc1ccc(/C=N/n2cc(-c3ccccc3)nc2N)cc1	-5.0%	?
COc1ccc(-n2c(CC3C(=O)Nc4ccc(C)cc43)nc3ccccc3c2=O)cc1 (stereo unspecified)	-7.2%	12.7%
SMILES	Cruzain inh Det	Cruzain noTriton
Cc1[nH]c2ccccc2c1C(=O)CSc1ccccc1	-5.4%	1.9%
C=CCNc1oc(/C=C/c2ccccc2)nc1C#N	31.6µM*	?
O=c1[nH]c(/C(Cl)=C/c2cccc(C(F)(F)F)c2)nc2cc(Cl)ccc12	-2.8%	3.16µM*
Cc1ccc(CSc2sc(C(=O)c3ccccc3)c(N)c2C#N)cc1	-0.7%	20µM*
COc1ccccc1NC(=O)c1sc2ncn(Cc3cccc4ccccc34)c(=O)c2c1C	12.8%	7.94µM*
Cc1cccc(-c2noc(-c3ccccc3OCC(=O)Nc3ccc([N+](=O)[O-])cc3)n2)c1	-8.0%	-2.5%
O=C(CS(=O)(=O)c1cccc2nsnc12)Nc1ccccc1	-1.8%	6.5%
CCCn1c(SCc2nc(-c3ccc(OC)c(OC)c3)no2)nnc1-c1ccccc1	-6.1%	-7.9%
CC(C)(O)[C@H](O)COc1c2occc2cc2ccc(=O)oc12	0.4%	0.2%
COc1cc2oc(=O)cc(-c3ccc(-c4ccc(C)cc4)cc3)c2c(OC)c1OC	3.1%	3.4%
CCc1ccc(S(=O)(=O)N(C(C)=O)c2ccc3oc4c(c3c2)CCCC4)cc1	-4.9%	-8.2%
O=C(C1=NN(c2ccccc2)C2C(=O)N(c3cccc(Cl)c3)C(=O)C12)c1ccccc1 (stereo unspecified)	-7.1%	?
CCN(CC)c1ccc2cc(-c3nc(-c4ccc(Cl)cc4Cl)cs3)c(=O)oc2c1	1.7%	8.0%
CCN1C(C(=O)c2ccccc2)=C(OC(=O)c2ccc(OC)cc2)c2ccccc2S1(=O)=O	-4.0%	?
COc1ccc(C2CC(c3ccccc3)=NN2C(=O)COC(=O)c2ccc(Cl)nc2)cc1 (stereo unspecified)	-4.9%	-27.6%
CCc1cc[n+](/C(C(=S)Nc2cccc(C)c2)=C(/[O-])c2ccc(C)c([N+](=O)[O-])c2)cc1	-9.3%	-21.1%
c1ccc2c(c1)nc(Nc1ccc3c(c1)OCO3)c1nnnn12	-2.1%	25.1µM*
CN1CCN(C(=O)c2ccc(C3SCC(=O)N3Cc3ccco3)cc2)CC1 (stereo unspecified)	3.3%	-5.3%
Cc1nc(-c2ccc(S(=O)(=O)Nc3ccc(Cl)c(C(F)(F)F)c3)cc2)co1	-15.9%	6.9%
Cc1ccccc1OCC(=O)N/N=C/c1cc2ccccc2nc1Cl	-0.7%	1.4%
COc1ccc(NC(=O)C(C(C)C)N2Cc3ccccc3C2=O)cc1 (stereo unspecified)	-2.1%	5.1%
N#Cc1cc(-c2ccccc2)nnc1Sc1ccc(F)cc1	-0.5%	4.3%
COc1ccccc1NC(=S)NC(=O)c1ccc(-c2ccc(Cl)cc2)o1	-2.9%	?
COc1ccc(C)cc1NC(=O)CN1CCN(S(=O)(=O)c2ccc(Cl)cc2)CC1	-1.6%	24.7%
CC/C(=N/Nc1ccccc1Cl)c1cnnc(-c2ccccc2)n1	-5.1%	-16.2%
SMILES	Cruzain inh Det	Cruzain noTriton
CCn1c(-c2cc(Br)cc(OC)c2O)nc2cc(S(=O)(=O)N(C)C)ccc21	-5.3%	20µM*
Cc1csc2nc(-c3ccc(NS(=O)(=O)c4cc(F)ccc4F)cc3)cn12	-3.8%	31.6µM*
COc1ccc(S(=O)(=O)N2CCN(c3c(C)cccc3C)CC2)cc1OC	-9.7%	4.3%
O=C(NNc1nc2ccc(Cl)cc2s1)c1cc(-c2cccs2)nc2ccccc12	1.6%	7.94µM*
O=C(c1ccco1)[C@@H]1[C@@H]2C(=O)N(c3ccc(F)cc3)C(=O)[C@@H]2C2c3ccccc3C=CN21 (stereo partly specified)	-6.5%	-8.1%
N#Cc1c(/N=C/c2ccco2)oc(-c2ccccc2)c1-c1ccccc1	-14.6%	-5.7%
Cc1ccc(CNC(=O)c2ccc3nc4[nH]c5ccccc5c4nc3c2)cc1	-5.8%	25.1µM*
COC(=O)c1c(NC(=O)Nc2ccc(Cl)cc2)sc(C)c1C	0.4%	25.1µM*!
O=C(CSc1oc(-c2ccco2)nc1S(=O)(=O)c1ccc(Br)cc1)c1ccc(Cl)cc1	-5.3%	20µM*
Cc1ccc(-c2nc3ccccc3n2C)o1	-2.2%	3.8%
